Experimental data from PubChem BioAssay (NCI).
This is part of a sample that, as a whole, favours compounds with a hit. Of some 83,000 tested, about 20% had one in any assay.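 Compound tested at a single concentration for 48 hours in 96-well plates; a percent growth value below 10 was scored as active.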

Key:
Experiment in all cases: NCI-60 one-dose screen, 48 h (100 = growth as untreated, 0 = no growth, -100 = all killed)
SR leukemia = details: 10 µM
OVCAR-8 ovarian = details: 10 µM
OVCAR-5 ovarian = details: 10 µM
OVCAR-4 ovarian = details: 10 µM
SK-OV-3 ovarian = details: 10 µM
IGROV1 ovarian = details: 10 µM
OVCAR-3 ovarian = details: 10 µM
NCI/ADR-RES ovarian = details: 10 µM
T-47D breast = details: 10 µM
BT-549 breast = details: 10 µM
SW-620 colon = details: 10 µM
MCF7 breast = details: 10 µM unless noted
HCT-116 colon = details: 10 µM
HCC-2998 colon = details: 10 µM
RPMI-8226 leukemia = details: 10 µM
HS 578T breast = details: 10 µM
MDA-MB-435 melanoma = details: 10 µM
KM12 colon = details: 10 µM

Measured: growth

Cc1ccc(S(=O)(=O)O)c(C)c1
inactive: SR leukemia 95.2% | OVCAR-8 ovarian 105% | OVCAR-5 ovarian 104% | OVCAR-4 ovarian 86.5% | SK-OV-3 ovarian 95.7% | IGROV1 ovarian 103% | OVCAR-3 ovarian 110% | NCI/ADR-RES ovarian 104% | T-47D breast 92.5% | BT-549 breast 109% | SW-620 colon 98.8% | MCF7 breast 95.3% | HCT-116 colon 101% | HCC-2998 colon 107%

Cc1ccc(N)cc1[N+](=O)[O-]
inactive: RPMI-8226 leukemia 116% | OVCAR-8 ovarian 103% | OVCAR-5 ovarian 116% | OVCAR-4 ovarian 83.3% | SK-OV-3 ovarian 112% | IGROV1 ovarian 110% | OVCAR-3 ovarian 115% | HS 578T breast 113% | NCI/ADR-RES ovarian 102% | T-47D breast 107% | BT-549 breast 97.9% | MDA-MB-435 melanoma 119% | SW-620 colon 100% | MCF7 breast 76.4% | HCT-116 colon 101% | HCC-2998 colon 92.5% | KM12 colon 105%

CN(C)CCN(Cc1ccccc1)c1ccccc1
inactive: SR leukemia 88.1% | OVCAR-8 ovarian 115% | OVCAR-5 ovarian 125% | SK-OV-3 ovarian 110% | IGROV1 ovarian 124% | OVCAR-3 ovarian 121% | HS 578T breast 112% | NCI/ADR-RES ovarian 103% | T-47D breast 95% | BT-549 breast 119% | MDA-MB-435 melanoma 95% | SW-620 colon 102% | MCF7 breast 112% | HCT-116 colon 113% | HCC-2998 colon 105% | KM12 colon 113%

O=C(Nc1ccccc1C(=O)NCC1CC1)c1cccs1
inactive: RPMI-8226 leukemia 97.4% | OVCAR-8 ovarian 99.4% | OVCAR-5 ovarian 99.9% | OVCAR-4 ovarian 98.7% | SK-OV-3 ovarian 110% | IGROV1 ovarian 118% | OVCAR-3 ovarian 117% | HS 578T breast 114% | NCI/ADR-RES ovarian 101% | T-47D breast 106% | BT-549 breast 99.9% | MDA-MB-435 melanoma 105% | SW-620 colon 109% | MCF7 breast 106% | HCT-116 colon 93.7% | HCC-2998 colon 103% | KM12 colon 107%

Oc1ccccc1-c1nnco1
inactive: RPMI-8226 leukemia 86.8% | OVCAR-8 ovarian 98.9% | OVCAR-5 ovarian 107% | OVCAR-4 ovarian 83.1% | SK-OV-3 ovarian 91.1% | IGROV1 ovarian 86.3% | OVCAR-3 ovarian 101% | HS 578T breast 45.1% | NCI/ADR-RES ovarian 93.1% | T-47D breast 82% | BT-549 breast 77.5% | MDA-MB-435 melanoma 91.5% | SW-620 colon 98.3% | MCF7 breast 102% | HCT-116 colon 106% | HCC-2998 colon 104% | KM12 colon 100%

N#Cc1ccc(NC(=O)Nc2cccc(C#N)c2)cc1
inactive: RPMI-8226 leukemia 30.9% | OVCAR-8 ovarian 83.6% | OVCAR-5 ovarian 116% | OVCAR-4 ovarian 91.2% | SK-OV-3 ovarian 115% | IGROV1 ovarian 78% | OVCAR-3 ovarian 105% | HS 578T breast 99.1% | NCI/ADR-RES ovarian 90.1% | T-47D breast 66.9% | BT-549 breast 108% | MDA-MB-435 melanoma 78.8% | SW-620 colon 95.8% | MCF7 breast 82.8% | HCT-116 colon 82.5% | HCC-2998 colon 95.1% | KM12 colon 102%

COc1ccc(C(=O)C(Br)C(Br)C(=O)O)cc1 (stereo not given)
inactive: RPMI-8226 leukemia 110% | OVCAR-8 ovarian 105% | OVCAR-5 ovarian 101% | OVCAR-4 ovarian 118% | SK-OV-3 ovarian 104% | IGROV1 ovarian 110% | OVCAR-3 ovarian 116% | HS 578T breast 99.6% | NCI/ADR-RES ovarian 92.1% | T-47D breast 106% | BT-549 breast 99.5% | MDA-MB-435 melanoma 108% | SW-620 colon 113% | MCF7 breast 91.1% | HCT-116 colon 94.9% | HCC-2998 colon 113%

O=C1OC(=O)C2C1C1(Cl)C(Cl)=C(Cl)C2(Cl)C2C(=O)OC(=O)C21 (stereo not given)
inactive: RPMI-8226 leukemia 96.4% | OVCAR-8 ovarian 100% | OVCAR-5 ovarian 106% | OVCAR-4 ovarian 101% | SK-OV-3 ovarian 102% | IGROV1 ovarian 109% | OVCAR-3 ovarian 112% | HS 578T breast 113% | NCI/ADR-RES ovarian 108% | T-47D breast 95.4% | BT-549 breast 103% | MDA-MB-435 melanoma 101% | SW-620 colon 113% | MCF7 breast 95.8% | HCT-116 colon 102% | HCC-2998 colon 108% | KM12 colon 106%

CCOC(=O)C(=O)C=P(c1ccccc1)(c1ccccc1)c1ccccc1
inactive: RPMI-8226 leukemia 102% | OVCAR-8 ovarian 107% | OVCAR-5 ovarian 101% | OVCAR-4 ovarian 111% | SK-OV-3 ovarian 109% | IGROV1 ovarian 102% | OVCAR-3 ovarian 103% | HS 578T breast 105% | NCI/ADR-RES ovarian 103% | T-47D breast 97.7% | BT-549 breast 102% | MDA-MB-435 melanoma 113% | SW-620 colon 114% | MCF7 breast 97.5% | HCT-116 colon 100% | HCC-2998 colon 107% | KM12 colon 99.6%

C=C[Si](OC(C)=O)(OC(C)=O)OC(C)=O
inactive: RPMI-8226 leukemia 95.9% | OVCAR-8 ovarian 109% | OVCAR-5 ovarian 115% | OVCAR-4 ovarian 110% | SK-OV-3 ovarian 96.7% | IGROV1 ovarian 97.2% | OVCAR-3 ovarian 108% | HS 578T breast 107% | NCI/ADR-RES ovarian 104% | T-47D breast 93.6% | BT-549 breast 95.9% | MDA-MB-435 melanoma 99.6% | SW-620 colon 101% | MCF7 breast 92.9% | HCT-116 colon 100% | HCC-2998 colon 103% | KM12 colon 104%
